Here are results for five compounds from PubChem BioAssay (EPA / NIEHS).

Read-out in assay [1]: Urokinase-type plasminogen activator receptor (uPAR), PLAUR (gene 5329)
Nature of the assay: BSK_CASM3C_uPAR: BioMAP Diversity Plus: CASM3C Assay for Urokinase-type plasminogen activator receptor (uPAR) Biomarker Activity (AID 2283054).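 Also: cell-surface uPAR protein level quantified by ELISA.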 The note with it: primary human coronary artery smooth muscle cells; actives raise or lower the signal.

Read-out in assay [2]: Vascular cell adhesion molecule 1 (VCAM1), VCAM1 (gene 7412)
The assay is described as follows: BSK_CASM3C_VCAM1: BioMAP Diversity Plus: CASM3C Assay for Vascular cell adhesion molecule 1 (VCAM1) Biomarker Activity (AID 2283055).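 Also: VCAM-1 protein level quantified by ELISA on the cells.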 Conditions: primary human coronary artery smooth muscle cells; actives raise or lower the signal.

Read-out in assay [3]: Collagen III, COL3A1 (gene 1281)
The assay is described as follows: BSK_hDFCGF_CollagenIII: BioMAP Diversity Plus: hDFCGF Assay for Collagen III Biomarker Activity (AID 2283056). Conditions: primary human foreskin fibroblasts; actives raise or lower the signal. Summed up:
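ELISA readout of Collagen III in human dermal (foreskin) fibroblasts, taken 24 h post-treatment. Gain or loss relative to DMSO vehicle fitted in both directions.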

The nature of assay [4]: BSK_hDFCGF_Proliferation: Cell Proliferation Assessment in the BioMAP Diversity Plus: hDFCGF Assay (AID 2283059).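 Also: curves fitted for both rise and fall of signal versus DMSO baseline.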 Conditions: primary human foreskin fibroblasts. Summed up:
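This proliferation readout used SRB total-protein staining of human foreskin fibroblasts […], normalized to DMSO with bidirectional curve fitting.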

Read-out in assay [5]: Macrophage colony-stimulating factor (MCSF), CSF1 (gene 1435)
The assay is described as follows: BSK_hDFCGF_MCSF: BioMAP Diversity Plus: hDFCGF Assay for Macrophage colony-stimulating factor (MCSF) Biomarker Activity (AID 2283060). The note with it: primary human foreskin fibroblasts; actives raise or lower the signal. Summed up: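 M-CSF levels read by ELISA at 24 h post-dosing in human skin fibroblasts. Parallel cultures stained with SRB assessed cytotoxicity at the same time point; response fitted in both directions against the DMSO baseline.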

The nature of assay [6]: BSK_hDFCGF_SRB: Viability Assessment in the BioMAP Diversity Plus: hDFCGF Assay (AID 2283061).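 Also: cells exposed to compound for 24 h before the read.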 The note with it: primary human foreskin fibroblasts. Summed up: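 Viability was read as total protein: after 10% TCA fixation, wells were stained with 0.1% sulforhodamine B and read at 560 nm. Primary human foreskin fibroblasts were dosed for 24 h, with bidirectional fitting versus DMSO.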

Read-out in assay [7]: TIMP metallopeptidase inhibitor 1 (TIMP1), TIMP1 (gene 7076)
Nature of the assay: BSK_hDFCGF_TIMP1: BioMAP Diversity Plus: hDFCGF Assay for TIMP metallopeptidase inhibitor 1 (TIMP1) Biomarker Activity (AID 2283062). Conditions: primary human foreskin fibroblasts; actives raise or lower the signal. Summed up:
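TIMP-1 measured by ELISA 24 h after chemical dosing of primary human skin fibroblasts, with gain or loss fitted relative to DMSO. Parallel SRB staining (560 nm) monitored overt cytotoxicity.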

Read-out in assay [8]: Monokine induced gamma interferon (MIG), CXCL9 (gene 4283)
The assay is described as follows: BSK_hDFCGF_MIG: BioMAP Diversity Plus: hDFCGF Assay for Monokine induced gamma interferon (MIG) Biomarker Activity (AID 2283063). Conditions: primary human foreskin fibroblasts; actives raise or lower the signal. Summed up:
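Human primary foreskin fibroblasts in the hDFCGF system, exposed to test chemical for 24 h; MIG measured by ELISA. Bidirectional curve fitting against DMSO negative control as activity baseline.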

Read-out in assay [9]: Matrix Metallopeptidase 1 (MMP1), MMP1 (gene 4312)
Nature of the assay: BSK_hDFCGF_MMP1: BioMAP Diversity Plus: hDFCGF Assay for Matrix Metallopeptidase 1 (MMP1) Biomarker Activity (AID 2283064). The note with it: primary human foreskin fibroblasts; actives raise or lower the signal. Summed up: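 MMP1 levels quantified by ELISA 24 h after dosing human dermal fibroblast cultures, with parallel SRB total-protein staining for overt cytotoxicity. Data fitted in both directions against DMSO baseline.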

Read-out in assay [10]: Vascular cell adhesion molecule 1 (VCAM1), VCAM1 (gene 7412)
The assay is described as follows: BSK_hDFCGF_VCAM1: BioMAP Diversity Plus: hDFCGF Assay for Vascular cell adhesion molecule 1 (VCAM1) Biomarker Activity (AID 2283065).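 As to AC50: VCAM-1 protein level quantified by ELISA after 24 h chemical exposure.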 Conditions: primary human foreskin fibroblasts; actives raise or lower the signal. Summed up:
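ELISA readout of VCAM-1 on human dermal fibroblast primary cultures, 24 h after chemical exposure. Gain or loss of signal fitted in both directions against DMSO baseline.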

Read-out in assay [11]: Plasminogen activator inhibitor-1 (PAI1), SERPINE1 (gene 5054)
The assay is described as follows: BSK_hDFCGF_PAI1: BioMAP Diversity Plus: hDFCGF Assay for Plasminogen activator inhibitor-1 (PAI1) Biomarker Activity (AID 2283066). Conditions: primary human foreskin fibroblasts; actives raise or lower the signal. Summed up: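 Fibroblasts from human foreskin were treated with test chemical. After 24 h, PAI-1 was measured by ELISA. Activity was fitted in both directions relative to DMSO.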

Read-out in assay [12]: Intercellular Adhesion Molecule 1 (ICAM1), ICAM1 (gene 3383)
The assay is described as follows: BSK_KF3CT_ICAM1: BioMAP Diversity Plus: KF3CT Assay for Intercellular Adhesion Molecule 1 (ICAM1) Biomarker Activity (AID 2283067). The note with it: primary human keratinocytes with fibroblasts; actives raise or lower the signal. Summed up: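 Cell-surface ICAM-1 was measured by ELISA 24 h after dosing primary human skin keratinocytes co-cultured with fibroblasts. Parallel SRB staining tracked overt cytotoxicity. Gain or loss of signal was fitted relative to DMSO.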

Read-out in assay [13]: Interferon-gamma inducible Protein 10 (IP10), CXCL10 (gene 3627)
Nature of the assay: BSK_KF3CT_IP10: BioMAP Diversity Plus: KF3CT Assay for Interferon-gamma inducible Protein 10 (IP10) Biomarker Activity (AID 2283068). Conditions: primary human keratinocytes with fibroblasts; actives raise or lower the signal. Summed up:
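Signal is secreted/surface IP-10 by ELISA in a human primary skin co-culture of keratinocytes and foreskin fibroblasts, taken 24 h post-dosing; DMSO served as negative control.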

The nature of assay [14]: BSK_KF3CT_SRB: Viability Assessment in the BioMAP Diversity Plus: KF3CT Assay (AID 2283069).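 Also: total protein by sulforhodamine B staining as a cytotoxicity measure; read 24 h after compound addition.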 Conditions: primary human keratinocytes with fibroblasts. Summed up:
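Cytotoxicity was gauged by SRB staining (0.1% SRB, 10% TCA fixation, 560 nm) of parallel cultures at 24 h. The cells were primary human skin keratinocytes co-cultured with fibroblasts, and activity was fitted in both directions against DMSO.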

Read-out in assay [15]: Interleukin-1 alpha (IL1a), IL1A (gene 3552)
The assay is described as follows: BSK_KF3CT_IL1a: BioMAP Diversity Plus: KF3CT Assay for Interleukin-1 alpha (IL1a) Biomarker Activity (AID 2283070). Conditions: primary human keratinocytes with fibroblasts; actives raise or lower the signal. Summed up:
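IL-1a was detected by ELISA 24 h after chemical treatment of a co-culture of human skin keratinocytes and foreskin fibroblasts. Gain or loss of signal was fitted against the DMSO baseline.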

Read-out in assay [16]: TIMP metallopeptidase inhibitor 2 (TIMP2), TIMP2 (gene 7077)
Nature of the assay: BSK_KF3CT_TIMP2: BioMAP Diversity Plus: KF3CT Assay for TIMP metallopeptidase inhibitor 2 (TIMP2) Biomarker Activity (AID 2283071). Conditions: primary human keratinocytes with fibroblasts; actives raise or lower the signal. Summed up: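 Chemicals were dosed onto human skin primary co-cultures of keratinocytes and foreskin fibroblasts, and TIMP-2 was measured by ELISA after 24 hours. Activity in either direction was fitted relative to DMSO.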

Read-out in assay [17]: Transforming growth factor beta 1 (TGFb1), TGFB1 (gene 7040)
Nature of the assay: BSK_KF3CT_TGFb1: BioMAP Diversity Plus: KF3CT Assay for Transforming growth factor beta 1 (TGFb1) Biomarker Activity (AID 2283072). The note with it: primary human keratinocytes with fibroblasts; actives raise or lower the signal. Summed up:
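KF3CT co-culture (keratinocytes + fibroblasts), 24 h exposure → TGF-b1 ELISA → bidirectional fit, DMSO = baseline. Parallel SRB total-protein staining (0.1% SRB, 10% TCA fixation, 560 nm) for cytotoxicity.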

Read-out in assay [18]: Interleukin-8 (IL8), CXCL8 (gene 3576)
Nature of the assay: BSK_hDFCGF_IL8: BioMAP Diversity Plus: hDFCGF Assay for Interleukin-8 (IL8) Biomarker Activity (AID 2283058). Conditions: primary human foreskin fibroblasts; actives raise or lower the signal. Summed up: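 IL-8 levels read by ELISA at 24 hours after dosing human skin fibroblast cultures. Parallel SRB staining assessed overt cytotoxicity, and gain or loss of signal was fitted against DMSO control.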

Active and inactive are the calls of the source. The calls were made as follows: active = hit-call score of the fitted dose curve at least 0.9, where 1 is the maximum; inactive = score below 0.9.

Consider `CC12CC1(C)C(=O)N(c1cc(Cl)cc(Cl)c1)C2=O` (configuration not stated), for which the result in assay [1], in assay [2], in assay [3], in assay [4], in assay [5] and in assay [6] was inactive. Moreover, the outcome in [7], in assay [8], in [9], in assay [10], in [11] and in assay [12] was inactive. The result in [13], in assay [14], in assay [15], in assay [16] and in assay [17] was inactive.

Turning to `Nc1ccc(-c2ccc(N)c(Cl)c2)cc1Cl`, the result in assay [1], in [2], in assay [3], in assay [18], in [5] and in assay [6] was inactive. Moreover, the outcome in assay [7], in assay [8], in assay [9], in assay [10], in [11] and in [12] was inactive. Also, the outcome in [13], in assay [14], in assay [15], in assay [16] and in assay [17] was inactive. Further, in assay [4], the concentration at half-maximal activity (AC50) was 922 nM (active).

Turning to `O=Cc1cccc(Oc2ccccc2)c1`, the outcome in assay [1], in [2], in assay [3], in assay [18], in assay [4] and in [5] was inactive. For the same compound, the outcome in assay [6], in assay [7], in [8], in assay [9], in assay [10] and in assay [11] was inactive. In addition, the outcome in assay [12], in assay [13], in assay [14], in assay [15], in assay [16] and in [17] was inactive.

With `C=C(C)C(=O)[O][Sn]([CH2]CCC)([CH2]CCC)[CH2]CCC`, the AC50 in assay [1] was 391 nM (active); in assay [2], 148 nM (active); in [3] it was 374 nM (active); in assay [18], 148 nM (active); in assay [4], 150 nM (active); in assay [5], 148 nM (active). Also, the AC50 in assay [6] was 242 nM (active); in assay [7], 344 nM (active); in assay [8] it was 148 nM (active); in [9], 148 nM (active); in assay [10] it was 148 nM (active); in assay [11], 254 nM (active). Besides, the AC50 in assay [12] is 354 nM (active); in assay [13], 181 nM (active); in assay [14], 282 nM (active); in assay [15], 148 nM (active); in assay [16] it was 148 nM (active); in assay [17], 148 nM (active).

Regarding `CC(C)(C)CC(C)(C)c1ccc(O)cc1`, the AC50 in assay [1] is 14800 nM (active); in assay [2] it was 12000 nM (active); in assay [3], 8270 nM (active); in [4], 8070 nM (active); in assay [5], 7740 nM (active); in assay [6] it was 9590 nM (active). Further, the concentration at half-maximal activity (AC50) is 8770 nM (active) in [7]; 9020 nM (active) in assay [8]; 6980 nM (active) in [9]; 10800 nM (active) in assay [10]; 8030 nM (active) in assay [11]; 11300 nM (active) in assay [12]. In addition, the AC50 in assay [13] was 10100 nM (active); in [14] it was 6930 nM (active); in assay [15], 7850 nM (active); in [16] it was 7950 nM (active).

Usually AC50 stands for the concentration giving half of the maximal activity seen.
